Assay results taken from ChEMBL document CHEMBL1201862, “PubChem BioAssay data set” (2004).
The campaign covered roughly 350,000 compounds. About 1,200 (0.34%) were called active. About 3% were inconclusive and are not listed. The calls are words filed in the database; no cut-off is given here. This excerpt belongs to a sample that is enriched for actives.

Target: DNA repair nuclease/redox regulator APEX1 (Homo sapiens) (UniProt P27695)
Experiment: qHTS Assay for Inhibitors of the Human Apurinic/apyrimidinic Endonuclease 1 (APE1).
Format: functional

DNA repair nuclease/redox regulator APEX1 (Homo sapiens), sequence (P27695 whole entry): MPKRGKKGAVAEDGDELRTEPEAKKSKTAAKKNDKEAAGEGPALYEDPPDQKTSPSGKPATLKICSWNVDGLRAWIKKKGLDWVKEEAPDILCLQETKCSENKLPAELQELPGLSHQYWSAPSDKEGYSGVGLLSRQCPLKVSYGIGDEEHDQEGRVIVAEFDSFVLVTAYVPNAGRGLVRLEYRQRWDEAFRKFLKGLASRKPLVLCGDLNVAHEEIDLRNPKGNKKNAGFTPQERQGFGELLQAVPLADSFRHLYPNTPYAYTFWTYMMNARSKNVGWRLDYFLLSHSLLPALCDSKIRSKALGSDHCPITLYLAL

| Compound | Potency |
| --- | --- |
| O=C(O)c1cc(-c2ccc(F)cc2F)ccc1O | inactive |
| CC(=O)OCC(NC(=O)C(Cc1c[nH]c2ccccc12)NC(=O)OC(C)(C)C)C1OC(n2cc(C)c(=O)[nH]c2=O)C(OC(C)=O)C1OC(C)=O (stereo not drawn) | inactive |
| O=C(Cn1c(=S)[nH]c2ccccc2c1=O)N1CCN(c2ccc(F)cc2)CC1 | 794 µM (active) |
